# Test results taken from PubChem BioAssay AID1476 (National Center for Advancing Translational Sciences (NCATS), 2009).
# The campaign covered roughly 200,000 compounds. About 4,500 (2.2%) were called active. Roughly 12% stayed inconclusive and do not appear here. Calls follow the shape of the dose curve; as a rule, active = well fitted inhibition curve with a large enough effect; inconclusive = small, poorly fitted or top-dose-only effect, or effect the other way; inactive = flat fitted curve, though single readings scatter. Only a selection was taken, and actives are over-represented in it overall.
# Target: Cruzipain (Trypanosoma cruzi) (UniProt P25779)
# Sequence (P25779 123-467 limits assumed): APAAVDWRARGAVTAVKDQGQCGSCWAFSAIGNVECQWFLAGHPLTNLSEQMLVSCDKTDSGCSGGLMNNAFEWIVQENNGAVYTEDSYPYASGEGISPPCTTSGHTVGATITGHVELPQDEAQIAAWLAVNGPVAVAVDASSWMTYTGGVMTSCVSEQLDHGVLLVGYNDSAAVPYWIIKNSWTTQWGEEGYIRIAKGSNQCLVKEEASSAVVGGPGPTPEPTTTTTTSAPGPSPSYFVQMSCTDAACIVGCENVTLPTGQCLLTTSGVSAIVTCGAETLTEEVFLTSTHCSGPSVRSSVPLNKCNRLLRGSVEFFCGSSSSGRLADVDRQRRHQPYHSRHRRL
# Assay: qHTS Assay for Promiscuous and Specific Inhibitors of Cruzain (without detergent); also: nearly all actives have a fitted effect of over 40% in size;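 as to max response, negative = inhibition: plate controls were enzyme without inhibitor for no effect and buffer without enzyme for full effect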
# Conditions: purified cruzain, Z-FR-AMC fluorescence, no detergent
# How it was run: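 Detergent-free condition (0.00005% Triton X-100) in acetate buffer pH 5.5 with DTT. 1.5 nM enzyme and compound were pre-mixed 15 min, then 2 uM Z-FR-AMC substrate added; reaction progress from fluorescence change between first and third reads (60 s).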
# Potency is read from the fitted curve at half-maximal effect.
Structure (SMILES),"max response, negative = inhibition",Potency
N#Cc1ccc(-c2ccc(Cl)cc2)nc1Oc1ccc(F)cc1,,25.1 µM (active)
CCSc1nnc(NC(=O)c2cc(=O)c3cc(C)c(C)cc3o2)s1,-5.87% (inactive),
CN(Cc1ccccc1)c1ccc(-c2nc(-c3ccccc3)no2)cc1[N+](=O)[O-],-0.924% (inactive),
CC(C)=CC(=O)Nc1nnc(-c2ccc(F)cc2)s1,,12.6 µM (active)
CC(C)NS(=O)(=O)c1ccc(OCC(=O)Nc2ccc3c(c2)OCCO3)cc1,5.06% (inactive),
CC(=O)c1ccc(N2CCN(C3C(=O)c4ccccc4N3C(C)=O)CC2)cc1 (stereo not drawn),6.9% (inactive),
COc1ccc(-n2c(=O)c3ccccc3n(Cc3ccccc3Cl)c2=O)cc1,6.51% (inactive),
CC(NC(=O)C(=O)NN=C1CCC(C(C)(C)C)CC1)c1ccccc1 (stereo not drawn),14.7% (inactive),
CCCCCn1c(=O)[nH]c2cc(C(=O)NCCN(C)CCCC)ccc2c1=O,2.28% (inactive),
O=C(COc1ccc2c(C(F)(F)F)cc(=O)oc2c1)Nc1ccc2c(c1)OCCO2,,7.94 µM (active)
Cc1cc(C(=O)Nc2ccccc2N2CCOCC2)c2ccccc2n1,4.56% (inactive),
Cc1cc(C)c2nc(NC(=O)C3CCCO3)sc2c1 (stereo not drawn),0.42% (inactive),
C/C(=N\NC(=O)Cc1ccc(F)cc1)c1ccc(F)cc1,11.2% (inactive),
COc1ccc(/C=C(/CC(=O)Nc2ccc(C)cc2)c2nc3ccccc3s2)cc1,,31.6 µM (active)
Cc1cc(C(=O)N/N=C/c2ccc(O)c([N+](=O)[O-])c2)c(C)n1-c1ccc(F)cc1,,10 µM (active)
COCCN(CCOC)S(=O)(=O)c1ccc(C(=O)Nc2nc3c(s2)CCc2ccccc2-3)cc1,-1.58% (inactive),
CC(Sc1oc(-c2ccco2)nc1S(=O)(=O)c1ccc(Br)cc1)c1ccccc1 (stereo not drawn),-8.99% (inactive),
COc1ccc(CCNc2nc3c(-c4cccc(F)c4)nnn3c3ccccc23)cc1OC,16.6% (inactive),
COc1c(Cl)cc(C(=O)N(Cc2ccccc2F)C2CCS(=O)(=O)C2)cc1Cl (stereo not drawn),6.06% (inactive),
C/C(=N\NC(=O)CNC(=O)C(c1ccccc1)c1ccccc1)c1ccc(C)cc1,,12.6 µM (active)
Cc1occc1C(=O)Nc1nnc(-c2ccncc2)s1,-3.11% (inactive),
CCCCCC(=O)Nc1ccc(C(=O)N/N=C/c2ccc([N+](=O)[O-])cc2)cc1,-23.1% (inactive),

Structure (SMILES),"max response, negative = inhibition",Potency
CCSc1nnc(NC(=O)Cc2ccccc2OC)s1,0.739% (inactive),
CCOC(=O)C1CCN(c2ncnc3c2c(-c2ccccc2)cn3-c2cccc(C)c2)CC1,9.85% (inactive),
Cc1ccc(CNC(=O)CCC(=O)N2CC(C)Sc3ccccc32)cc1 (stereo not drawn),3.17% (inactive),
O=C(CN1C(=O)/C(=C\c2ccccc2F)SC1=S)Nc1nc2ccccc2s1,,7.94 µM (active)
COc1ccc(/C=N/NC(=O)c2ccccc2)cc1OS(=O)(=O)c1ccccc1,-2.21% (inactive),
COc1ccc(C(=O)N2CCC(c3nc4ccccc4o3)CC2)cc1,14.3% (inactive),
CN(CC(=O)Nc1ccccc1F)S(=O)(=O)c1ccc2c(c1)c(=O)n(C)c(=O)n2C,-13.2% (inactive),
C/C(=N\NC(=O)c1nc(C)cc(C)n1)c1ccccc1,4.34% (inactive),
Cc1ccccc1OCc1nc2c3cnn(-c4ccccc4F)c3ncn2n1,-7.52% (inactive),
CCOc1ccc(CNC(=O)c2ccc3c(c2)nnn3C2CCCC2)cc1,-5.67% (inactive),
Cc1[nH]c2ccccc2c1/C=N/NC(=O)CNC(=O)c1ccc2c(c1)OCO2,-1.52% (inactive),
CCOCc1nnc(NC(=O)CSc2ccc(C)cc2)s1,1.04% (inactive),
O=C1OC(c2ccc(Cl)cc2)=N/C1=C\c1cccnc1,-2.62% (inactive),
O=C(CCCCn1c(=O)c2ccccc2n(CC(=O)Nc2cccc(C(F)(F)F)c2)c1=O)NCc1ccc2c(c1)OCO2,16.7% (inactive),
COc1ccc(CNC(=O)c2cc3c(=O)[nH]c4ccc(C)cc4c3s2)c(OC)c1,8.63% (inactive),
O=C(NCc1ccccc1)c1ccc2c(c1)nc1n2CCCCC1,-10.7% (inactive),
O=C(NC(=S)Nc1ccc2oc(=O)ccc2c1)c1ccc(-c2cccc(Cl)c2Cl)o1,,5.01 µM (active)
O=C(CCCN1C(=O)/C(=C\c2ccco2)SC1=S)Nc1cccc2ccccc12,-12.6% (inactive),
CCCNC(=O)c1ccc(Cn2c(SCC(N)=O)nc3ccccc3c2=O)cc1,-1.8% (inactive),
CCOc1ccc(NC(=O)c2ncoc2-c2ccco2)cc1,-16.9% (inactive),
CN1CCN(C2(CNC(=O)COc3ccc(C(C)(C)C)cc3)CCCCC2)CC1,-0.272% (inactive),
O=C(CCS(=O)(=O)c1cc(Br)cc2c1N(C(=O)C1CC1)CC2)Nc1ccc(Br)cc1F,-5.03% (inactive),

Structure (SMILES),"max response, negative = inhibition",Potency
CCn1c(C)nc2cc(C(=O)NNS(=O)(=O)c3ccc(C)cc3C)ccc21,9.43% (inactive),
COCC(=O)Nc1nnc(COc2ccccc2)s1,2.8% (inactive),
O=C(Nc1cc(Cl)cc(Cl)c1)c1ccc2c(c1)N(Cc1cccc(Cl)c1)C(=O)c1ccccc1S2=O (stereo not drawn),-5.94% (inactive),
Cc1nn(CC(=O)Nc2nc3ccccc3s2)c(C)c1[N+](=O)[O-],-6.47% (inactive),
COC(=O)c1cc(NC(=O)CCc2c(C)nc3c4c(C)cc(C)nc4nn3c2C)cc(C(=O)OC)c1,-14.1% (inactive),
COc1cc2nc(NCC(C)c3ccccc3)n3nc(-c4ccccc4)nc3c2cc1OC (stereo not drawn),5.17% (inactive),
Cc1ccccc1NC(=O)CCOc1ccccc1,-3.79% (inactive),
CCOC(=O)c1c(C)n(S(=O)(=O)c2ccc(C)cc2C)c2ccc(NS(=O)(=O)c3ccc(C)cc3C)cc12,,1.58 µM (active)
Cc1cccc(CC(=O)N2CCN=C2SCc2ccc([N+](=O)[O-])cc2)c1,-7.03% (inactive),
COc1ccc(CC(=O)Nc2nnc3n2CCS3)cc1OC,3.34% (inactive),
CC(C)(C)C1CCC(=NNC(=O)c2ccc(Br)o2)CC1 (stereo not drawn),6.4% (inactive),
O=C1C2N=NN(CC(=O)N3N=C(c4cccc5ccccc45)CC3c3ccccc3)C2C(=O)N1c1ccccc1 (stereo not drawn),,5.01 µM (active)
Cc1ccc(-c2csc(-c3c[nH]c4ccccc34)n2)cc1,1.08% (inactive),
Cc1cc2c(cc1C)N(C(=O)CN1C(=O)c3ccccc3C1=O)C(C)(C)c1ssc(=S)c1-2,,2.51 µM (active)
CCCCOc1ccc(C(=O)N2CC(=O)Nc3ccc(Br)cc3C2c2ccc(F)cc2)cc1 (stereo not drawn),,25.1 µM (active)
c1cncc(-c2nc(N3CCNCC3)c3ccccc3n2)c1,0.953% (inactive),
CCN(c1ccccc1)S(=O)(=O)c1ccc(C(=O)Nc2nccs2)cc1,0.885% (inactive),
Cc1ccc(CN(C(=O)c2ccccc2[N+](=O)[O-])c2ccccn2)cc1,-9.11% (inactive),
COc1cccc(/C=C(/CC(=O)Nc2ccc(N3CCOCC3)cc2)c2nc3ccccc3s2)c1,-7.21% (inactive),
COc1cc(OC)c(NC(=O)Cc2ccc(-n3c(C)nc4cccnc43)cc2)cc1Cl,4.77% (inactive),
C=CCn1c(C)cc(C(=O)CN2C(=O)c3ccccc3C2=O)c1C,4.29% (inactive),
Cc1ccc(C)c(CNC(=O)c2cc3ccccn3n2)c1,-9.01% (inactive),

Structure (SMILES),"max response, negative = inhibition",Potency
Cc1ccc(C2=N/C(=C\c3ccc(OS(=O)(=O)c4ccc(C)cc4)cc3)C(=O)O2)cc1,,20 µM (active)
c1ccc(Nc2nc(N3CCOCC3)c3ccccc3n2)cc1,,12.6 µM (active)
Cc1nc(SCC(=O)Nc2ccc(C(=O)O)cc2)n[nH]1,6.79% (inactive),
CCc1ccc(-n2nnc(-c3nc(-c4ccccc4)no3)c2C)cc1,11.5% (inactive),
Cc1ccc(S(=O)(=O)n2cnc3ccccc32)c(C)c1,3.08% (inactive),
Cc1ccc(-c2nc3cccc(C)n3c2Nc2ccc3c(c2)OCCO3)cc1,-0.169% (inactive),
COc1cc(/C=N/NC(=O)c2ccccc2)ccc1OS(=O)(=O)c1ccccc1,-10.2% (inactive),
COc1ccc(CC(=O)N2CC(=O)Nc3ccc(Br)cc3C2c2ccc(F)cc2)cc1OC (stereo not drawn),18.8% (inactive),
O=C(Nc1nc2ccccc2s1)c1ccc2c(c1)OCO2,-5.87% (inactive),
Nc1nc(N)c2[nH]c(CNc3ccc(C(=O)O)cc3)nc2n1,,3.98 µM (active)
Cc1[nH]c2ccccc2c1/C=N\NC(=O)Cn1nnc(-c2ccccc2)n1,,7.94 µM (active)
CC(=O)N1c2ccccc2CC1C(=O)N1CCN(c2ccc(F)cc2)CC1 (stereo not drawn),13.9% (inactive),
Cc1ccc(NC(=O)Cc2ccc(NC(=O)N3CCCCc4ccccc43)cc2)cc1,16.9% (inactive),
CCSc1nnc(NC(=O)c2ccc(C)cc2)s1,,0.631 µM (active)
Cc1cccc(NC(=O)c2ccc3nc(C(C)C)oc3c2)c1C,-5.86% (inactive),
Cc1cc(C)c(NC(=O)CSc2nc3nccnc3c(=O)n2CCc2c[nH]c3ccccc23)c(C)c1,9.02% (inactive),
COc1cc(/C=N/NC(=O)Nc2ccccc2)ccc1OCCOc1ccccc1C,,25.1 µM (active)
CCC(CC)C(=O)N1CC(=O)Nc2ccc(Br)cc2C1c1ccccc1 (stereo not drawn),-0.646% (inactive),
Cc1cc2c(c(=O)n1Cc1ccco1)C(c1ccccc1)C(C#N)=C(N)O2 (stereo not drawn),-4.14% (inactive),
CC1=C(C(=O)N2CCN(c3cccc(C(F)(F)F)c3)CC2)C2(CCCCC2)OC1=O,-13.5% (inactive),
COCCn1c(C)cc(C2=NNC(=Nc3ccc(F)cc3)SC2)c1C,-3.73% (inactive),
CCCOc1ccc(C(=O)Nc2ccc3oc(-c4cccc(Cl)c4Cl)nc3c2)cc1,7.94% (inactive),
